Test results as given in PubChem BioAssay.
Results filed as inconclusive are left out. Calls of active or inactive are those of the source.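 The calls were made as follows, unless noted: active = GFP signal, as percent of the solvent control, above the screen mean plus 3 SD, about 149; inconclusive = no reading because the compound's own fluorescence upset strain identification; inactive = the rest.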

Tests used:
[1] = yeast TOR pathway RPL19A-GFP modulators, primary screen, cell-based, S. cerevisiae, multiplex flow cytometry (AID 1862; in the data active = percent of DMSO control GFP below about 86%;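 also: lower values mimic rapamycin by blocking the RPL19A rise seen in DMSO cells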); conditions: S. cerevisiae RPL19A-GFP strain, flow cytometry fluorescence, 3 h; at 10 µM; stronger effect = lower value
[2] = modulators of MEP2-GFP levels in yeast, primary screen, S. cerevisiae, multiplex flow cytometry (AID 1867;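 active = GFP response, as percent of the DMSO control, above the screen-wide mean plus 3 SD, about 139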;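 also: median GFP channel fluorescence of barcode-gated MEP2-GFP cells measured by flow cytometry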); conditions: S. cerevisiae MEP2-GFP strain, 3 h, at 10 µM, stronger effect = higher value, 100% means same as DMSO wells
[3] = modulators of CIT2-GFP expression in yeast, primary screen, S. cerevisiae, GFP fusion, multiplex flow cytometry (AID 1870;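 active = percent response above a set limit, the screen-wide mean plus 3 SD, cut at about 130% in these data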;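 also: barcoded CIT2-GFP strain pooled with four other GFP strains with rapamycin as positive control; median GFP fluorescence per well over plate mean of DMSO wells so 100% = DMSO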); conditions: 3 h, at 10 µM, stronger effect = higher value
[4] = modulators of LAP4-GFP expression in yeast, primary screen, S. cerevisiae, multiplex flow cytometry (AID 1873); conditions: 3 h, at 10 µM, stronger effect = higher value
[5] = modulators of AGP1-GFP expression in yeast TOR pathway, primary screen, cell-based, multiplex flow cytometry, S. cerevisiae (AID 1887;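 active = GFP signal above the screen-wide mean plus 3 SD, that is over about 124.5% of the solvent control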;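 also: AGP1-GFP fusion strain of S. cerevisiae within a five-strain barcoded multiplex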); conditions: 3 h, at 10 µM, stronger effect = higher value
[6] = inhibitors of CD8+ T cell-vesicle binding, pilot screen, LFA-1/ICAM-1 modulator project, MLPCN validation set, flow cytometry (AID 2523;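 active = response below a set limit, under 55% cells CD8-positive and vesicle-bound, and CD8 cells' 90th-percentile brightness under 279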;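 as to vesicle binding response: mean PE anti-B7-1 fluorescence of CD8+ cells relative to row control; 100% = QL9-loaded vesicles with DMSO vehicle in the same plate row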); conditions: 2C mouse CD8+ T cells, at 7 µM, stronger effect = lower value; double positive events: measured here: CD8+/vesicle+ event percentage
[7] = target: Integrin beta-1 (Homo sapiens) + Integrin alpha-4 (Homo sapiens) (UniProt P13612+P05556); assay: inhibition of HUTS-21 binding to VLA-4, pilot screen, VLA-4 allosteric modulator project, U937 cells, HUTS-21 mAb, flow cytometry, validation set (AID 2674;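 active = inhibition above 50%, about 3 SD of the validation set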;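 also: antibody binding induced by the VLA-4 ligand LDV present at three times its Kd; 0% = LDV ligand with antibody and no compound and 100% = antibody without LDV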); conditions: HUTS-21 LIBS mAb binding, at 6.7 µM, stronger effect = higher value, binding induced by LDV ligand
[8] = superoxide lowering in aged yeast cells, pilot screen, validation compound set (AID 2706;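 active = superoxide response below 65% of plate, a cut near 3 SD across the whole screen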;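 also: yeast exposed to compound for one week at 30 degrees C before staining; 100% = mean of all compound wells on the same plate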); conditions: S. cerevisiae aging, superoxide DHE fluorescence; at 10 µM, stronger effect = lower value
[9] = target: Beta-adrenergic receptor kinase 1 (Homo sapiens) (UniProt P25098); assay: GRK2 binders displacing RNA aptamer, biochemical, validation, human GRK2, bead flow cytometry (AID 488806;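 active = aptamer binding inhibition above 30%, about 3 SD of noise from non-fluorescent compounds; inactive = inhibition at or below 30%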); conditions: bead-bound GRK2, FAM-aptamer displacement, at 10 µM, stronger effect = higher value
[10] = target: Beta-2 adrenergic receptor (Homo sapiens) (UniProt P07550); assay: beta2AR agonists driving receptor internalization, pilot screen, cell-based, FAP fluorogen, flow cytometry, validation set (AID 504459;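 active = percent response above 42, roughly 3 SD of non-fluorescent test compounds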;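 also: agonist-driven loss of surface beta2AR via internalization measured by FAP dye flow cytometry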); conditions: Am2.2-beta2AR cells, FAP surface receptor flow cytometry; at 10 µM; stronger effect = higher value
[11] = target: AP-2 complex subunit beta (Homo sapiens) (UniProt P63010); assay: inhibitors of arrestin peptide binding to AP2, pilot screen, biochemical, validation set, GST-AP2 beads, flow cytometry (AID 504541;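 active = inhibition above 54%, about 3 SD of non-fluorescent compounds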;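 also: AP2 carries R879A mutation and is captured from E. coli lysate; bead-bound FITC arrestin peptide fluorescence measuring arrestin peptide binding to AP2; 0% = DMSO wells and 100% = excess unlabeled arrestin peptide control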); conditions: FITC arrestin peptide, at 10 µM, stronger effect = higher value, AP2 beta2 appendage fragment, R879A mutant
[12] = yeast V-ATPase proton transport modulators, S. cerevisiae, pHLuorin, HTS validation (AID 504600; in the data active = response above about 15%;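 also: plate controls were DMSO for no effect and reference compound for full effect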); conditions: S. cerevisiae pHLuorin cytosolic pH, at 10 µM, stronger effect = higher value
[13] = system: anti-desmoglein-3 scFv antibody binding to human DSG3; assay: inhibitors of anti-DSG3 scFv binding to DSG3, pilot screen, biochemical, validation compound set, bead-based, flow cytometry (AID 588368;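 active = binding below the plate cutoff, the plate median minus 3 SD, with a reading above zero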;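 also: signal is the median channel fluorescence of bead-bound GFP antibody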); conditions: Protein G beads, DSG3-Fc, scFv-GFP binding, at 10 µM, stronger effect = lower value
[14] = inhibitors of fungal efflux pumps CDR1, CDR2, MDR1, pilot screen, validation compound set, multiplex, phenotypic (AID 588506;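 active = efflux inhibition above 0.42, the validation set average plus 4 SD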;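 also: Nile Red retained in cells so higher fluorescence means more efflux inhibition; 0 = negative control wells and 1 = enniatin B 25 µM full block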); conditions: S. cerevisiae pump-expressing triplex, Nile Red efflux flow cytometry; at 10 µM; stronger effect = higher value; the pumps come from Candida albicans
[15] = target: ATP-binding cassette sub-family B member 6 (Homo sapiens) (UniProt Q9NP58); assay: ABCB6 transporter inhibitors, pilot screen, K562-ABCB6 cells, flow cytometry, validation set (AID 588550;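 active = inhibition above the screen-wide mean plus 3 SD, about 51%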;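 also: 0% = DMSO wells and 100% = benzethonium chloride 70 µM positive control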); conditions: K562-ABCB6 porphyrin accumulation, 1 h, at 10 µM, stronger effect = higher value
[16] = promoters of myeloid differentiation in arrested cells, primary screen, cell-based, GFP/MAC1 double positive, flow cytometry, validation set (AID 588685;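 active = differentiation response of at least 50%, scaled between solvent and reference control, from cells with both markers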;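 also: compound exposure lasts four days before antibody staining and flow analysis; 0% = DMSO wells and 100% = 5 µM fulvestrant positive control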); conditions: ER-HoxA9 marrow cells, stronger effect = higher value, normalized: vehicle 0, fulvestrant 100
[17] = RPL19A-GFP modulators, yeast TOR pathway, confirmation, cell-based, S. cerevisiae, flow cytometry, cherry picks, mother/daughter gates (AID 2270;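 active = GFP response below 50% of the DMSO control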); conditions: S. cerevisiae RPL19A-GFP strain, 3 h, at 10 µM, stronger effect = lower value, 100 = same GFP as DMSO wells
[18] = LAP4-GFP expression modulators in yeast, confirmation, cell-based, cherry picks, flow cytometry, mother/daughter gates (AID 2271;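 active = GFP response above 150% of the DMSO control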;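 also: ratio of sample to DMSO plate mean so 100% equals DMSO level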); conditions: S. cerevisiae LAP4-GFP strain, 3 h, at 10 µM, stronger effect = higher value, 100 means same as DMSO control
[19] = modulators of MEP2-GFP levels in yeast, confirmation, S. cerevisiae, flow cytometry GFP, cherry picks (AID 2272;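 active = GFP response above 150% of the DMSO control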;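 also: ratio of well signal to plate DMSO mean so 100% equals DMSO level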); conditions: S. cerevisiae MEP2-GFP strain, 3 h, at 10 µM, stronger effect = higher value
[20] = modulators of CIT2-GFP expression in yeast, confirmation, S. cerevisiae, GFP fusion, cherry picks, mother/daughter gates (AID 2274;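 active = GFP response above 150% of the DMSO level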); conditions: S. cerevisiae CIT2-GFP strain, flow cytometry, 3 h, at 10 µM, stronger effect = higher value
[21] = measured here: daughter cell gate
[22] = measured here: mother cell gate
[23] = measured here: daughter cell gate response
[24] = measured here: mother cell gate response

Sequence of ATP-binding cassette sub-family B member 6 (Homo sapiens) (Q9NP58 whole entry, looked up): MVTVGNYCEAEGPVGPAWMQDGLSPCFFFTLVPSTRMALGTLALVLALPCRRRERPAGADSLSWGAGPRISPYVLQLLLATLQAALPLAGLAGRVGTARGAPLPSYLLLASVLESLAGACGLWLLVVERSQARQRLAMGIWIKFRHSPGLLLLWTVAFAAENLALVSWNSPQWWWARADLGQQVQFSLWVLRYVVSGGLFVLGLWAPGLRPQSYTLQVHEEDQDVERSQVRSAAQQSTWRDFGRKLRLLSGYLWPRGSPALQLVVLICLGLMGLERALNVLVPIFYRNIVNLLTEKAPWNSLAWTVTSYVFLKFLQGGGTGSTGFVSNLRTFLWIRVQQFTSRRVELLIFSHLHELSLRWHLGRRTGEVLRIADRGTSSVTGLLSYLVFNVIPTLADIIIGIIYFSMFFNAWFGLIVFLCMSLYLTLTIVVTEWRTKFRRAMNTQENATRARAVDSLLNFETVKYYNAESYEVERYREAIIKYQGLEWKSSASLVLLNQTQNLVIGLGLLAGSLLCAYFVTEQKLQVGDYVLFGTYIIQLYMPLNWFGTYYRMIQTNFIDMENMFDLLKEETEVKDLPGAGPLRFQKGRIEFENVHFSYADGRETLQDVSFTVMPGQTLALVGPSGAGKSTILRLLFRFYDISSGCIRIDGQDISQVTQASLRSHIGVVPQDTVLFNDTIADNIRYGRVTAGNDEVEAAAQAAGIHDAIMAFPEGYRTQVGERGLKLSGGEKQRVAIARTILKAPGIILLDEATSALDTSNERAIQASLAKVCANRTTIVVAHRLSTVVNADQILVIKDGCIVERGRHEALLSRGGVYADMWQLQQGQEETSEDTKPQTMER
Sequence of Integrin beta-1 (Homo sapiens) + Integrin alpha-4 (Homo sapiens) (P05556 whole entry, looked up): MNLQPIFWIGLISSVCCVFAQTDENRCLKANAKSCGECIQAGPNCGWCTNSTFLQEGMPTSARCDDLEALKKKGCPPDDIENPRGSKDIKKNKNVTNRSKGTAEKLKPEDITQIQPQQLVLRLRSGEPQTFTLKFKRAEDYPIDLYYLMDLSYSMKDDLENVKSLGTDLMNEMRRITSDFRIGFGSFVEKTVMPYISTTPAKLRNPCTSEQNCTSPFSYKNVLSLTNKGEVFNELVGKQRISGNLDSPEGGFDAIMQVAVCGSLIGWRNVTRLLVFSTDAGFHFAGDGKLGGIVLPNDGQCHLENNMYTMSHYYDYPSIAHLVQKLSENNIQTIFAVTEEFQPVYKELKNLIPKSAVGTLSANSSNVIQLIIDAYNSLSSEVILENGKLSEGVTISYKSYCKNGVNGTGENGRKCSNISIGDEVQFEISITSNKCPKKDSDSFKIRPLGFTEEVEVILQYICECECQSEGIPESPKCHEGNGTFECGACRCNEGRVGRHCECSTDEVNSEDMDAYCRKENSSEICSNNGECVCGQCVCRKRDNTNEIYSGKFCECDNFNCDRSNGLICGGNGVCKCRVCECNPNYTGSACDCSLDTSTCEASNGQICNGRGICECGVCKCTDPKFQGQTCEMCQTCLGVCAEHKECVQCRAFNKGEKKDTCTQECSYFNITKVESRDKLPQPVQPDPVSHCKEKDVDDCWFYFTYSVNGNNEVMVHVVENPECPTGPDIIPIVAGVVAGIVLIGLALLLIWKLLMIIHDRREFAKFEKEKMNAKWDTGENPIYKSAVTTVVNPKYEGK
Sequence of Integrin beta-1 (Homo sapiens) + Integrin alpha-4 (Homo sapiens) (P13612 whole entry, looked up): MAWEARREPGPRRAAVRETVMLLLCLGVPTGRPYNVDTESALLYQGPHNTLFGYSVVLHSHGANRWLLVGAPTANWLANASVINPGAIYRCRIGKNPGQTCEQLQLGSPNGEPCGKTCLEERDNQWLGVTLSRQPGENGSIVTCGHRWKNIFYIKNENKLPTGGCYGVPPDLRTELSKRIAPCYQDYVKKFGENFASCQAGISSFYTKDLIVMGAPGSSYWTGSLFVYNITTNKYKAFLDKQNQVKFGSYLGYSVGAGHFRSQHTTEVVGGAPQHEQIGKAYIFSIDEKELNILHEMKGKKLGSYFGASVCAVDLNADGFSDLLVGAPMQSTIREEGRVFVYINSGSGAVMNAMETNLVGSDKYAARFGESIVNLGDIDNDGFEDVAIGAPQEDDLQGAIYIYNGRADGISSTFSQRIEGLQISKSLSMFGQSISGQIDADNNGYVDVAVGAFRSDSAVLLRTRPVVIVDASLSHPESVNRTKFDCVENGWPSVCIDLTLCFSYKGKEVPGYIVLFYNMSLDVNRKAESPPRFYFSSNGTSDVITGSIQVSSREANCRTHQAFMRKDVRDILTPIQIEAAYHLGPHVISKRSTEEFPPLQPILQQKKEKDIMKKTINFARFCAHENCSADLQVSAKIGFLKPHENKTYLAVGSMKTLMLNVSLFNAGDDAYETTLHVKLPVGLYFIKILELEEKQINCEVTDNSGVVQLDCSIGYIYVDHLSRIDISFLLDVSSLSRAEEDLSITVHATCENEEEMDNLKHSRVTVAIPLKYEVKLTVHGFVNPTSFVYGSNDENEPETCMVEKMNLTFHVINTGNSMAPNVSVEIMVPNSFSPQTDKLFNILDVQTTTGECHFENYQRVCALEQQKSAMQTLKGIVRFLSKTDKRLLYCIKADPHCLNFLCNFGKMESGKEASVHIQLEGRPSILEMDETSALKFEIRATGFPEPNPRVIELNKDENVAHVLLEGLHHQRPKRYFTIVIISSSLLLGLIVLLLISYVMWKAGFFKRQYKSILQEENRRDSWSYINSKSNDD
Sequence of Beta-2 adrenergic receptor (Homo sapiens) (P07550 whole entry, looked up): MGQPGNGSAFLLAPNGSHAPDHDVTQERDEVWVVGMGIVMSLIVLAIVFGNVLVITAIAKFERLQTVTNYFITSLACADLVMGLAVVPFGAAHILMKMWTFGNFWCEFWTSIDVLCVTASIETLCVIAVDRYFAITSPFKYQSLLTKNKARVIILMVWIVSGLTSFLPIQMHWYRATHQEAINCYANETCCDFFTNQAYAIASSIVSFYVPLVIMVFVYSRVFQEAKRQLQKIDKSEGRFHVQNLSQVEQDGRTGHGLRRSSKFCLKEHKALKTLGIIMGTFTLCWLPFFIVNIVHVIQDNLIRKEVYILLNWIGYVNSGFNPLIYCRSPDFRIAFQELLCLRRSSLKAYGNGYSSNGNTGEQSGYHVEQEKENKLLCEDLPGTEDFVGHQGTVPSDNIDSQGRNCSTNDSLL
Sequence of AP-2 complex subunit beta (Homo sapiens) (P63010 whole entry, looked up, the tested form may be a part, one chain of several): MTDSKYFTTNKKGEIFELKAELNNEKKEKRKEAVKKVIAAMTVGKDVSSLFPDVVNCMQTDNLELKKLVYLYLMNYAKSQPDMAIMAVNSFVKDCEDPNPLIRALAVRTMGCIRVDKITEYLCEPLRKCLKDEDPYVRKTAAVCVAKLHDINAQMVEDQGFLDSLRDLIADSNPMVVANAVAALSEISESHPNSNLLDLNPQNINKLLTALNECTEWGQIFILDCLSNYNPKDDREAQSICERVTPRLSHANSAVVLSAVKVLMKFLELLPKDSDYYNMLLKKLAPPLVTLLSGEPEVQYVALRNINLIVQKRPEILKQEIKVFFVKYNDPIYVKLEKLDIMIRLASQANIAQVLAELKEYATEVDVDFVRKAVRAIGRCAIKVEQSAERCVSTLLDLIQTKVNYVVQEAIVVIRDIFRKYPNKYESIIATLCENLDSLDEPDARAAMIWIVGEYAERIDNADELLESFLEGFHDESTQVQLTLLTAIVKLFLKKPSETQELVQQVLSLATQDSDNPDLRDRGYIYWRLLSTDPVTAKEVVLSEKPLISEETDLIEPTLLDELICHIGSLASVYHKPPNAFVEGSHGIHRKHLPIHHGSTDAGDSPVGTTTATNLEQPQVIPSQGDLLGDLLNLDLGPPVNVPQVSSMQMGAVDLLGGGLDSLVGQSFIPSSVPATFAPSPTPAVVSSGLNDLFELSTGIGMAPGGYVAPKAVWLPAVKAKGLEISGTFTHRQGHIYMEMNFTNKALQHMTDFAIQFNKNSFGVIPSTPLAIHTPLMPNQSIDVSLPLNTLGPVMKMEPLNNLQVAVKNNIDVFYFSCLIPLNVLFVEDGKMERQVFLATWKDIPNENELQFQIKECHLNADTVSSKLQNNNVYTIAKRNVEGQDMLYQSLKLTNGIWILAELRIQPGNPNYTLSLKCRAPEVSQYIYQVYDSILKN
Sequence of Beta-adrenergic receptor kinase 1 (Homo sapiens) (P25098 whole entry, looked up): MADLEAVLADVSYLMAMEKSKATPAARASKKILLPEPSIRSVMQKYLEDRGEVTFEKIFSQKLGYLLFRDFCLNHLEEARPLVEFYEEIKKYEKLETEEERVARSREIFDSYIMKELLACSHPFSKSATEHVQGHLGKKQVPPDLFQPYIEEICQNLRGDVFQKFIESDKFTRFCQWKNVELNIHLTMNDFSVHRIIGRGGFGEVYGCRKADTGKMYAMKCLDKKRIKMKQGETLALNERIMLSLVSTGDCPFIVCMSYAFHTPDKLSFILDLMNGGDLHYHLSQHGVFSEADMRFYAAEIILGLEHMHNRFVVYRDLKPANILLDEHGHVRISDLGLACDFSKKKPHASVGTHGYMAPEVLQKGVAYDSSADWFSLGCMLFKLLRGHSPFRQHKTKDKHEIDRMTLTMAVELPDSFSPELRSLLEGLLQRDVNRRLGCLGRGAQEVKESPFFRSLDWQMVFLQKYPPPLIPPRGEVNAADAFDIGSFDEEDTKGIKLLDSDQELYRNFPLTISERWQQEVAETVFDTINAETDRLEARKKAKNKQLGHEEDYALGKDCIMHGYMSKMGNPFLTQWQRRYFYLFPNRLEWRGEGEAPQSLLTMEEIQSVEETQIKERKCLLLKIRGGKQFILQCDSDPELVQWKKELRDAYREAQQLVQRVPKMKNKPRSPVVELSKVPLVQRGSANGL

With `CN(C)CCCN1c2ccccc2CCc2ccc(Cl)cc21` the percent of DMSO control GFP [1] was 100% (inactive), the GFP response vs DMSO [2] was 99.7% (inactive) and the percent response of DMSO control [3] was 101% (inactive). For the same compound, the GFP response vs DMSO [4] was 98% (inactive), the GFP response, % of DMSO [5] was 97.1% (inactive) and the double positive events [6] was 65%. For the same compound, the inhibition [7] was 12.3% (inactive), the superoxide response (% of plate) [8] was 97.5% (inactive) and the aptamer binding inhibition [9] was -3% (inactive). The response [10] was 38.7% (inactive), the inhibition [11] was -2% (inactive) and the response [12] was -7.85% (inactive). For the same compound, the binding (% of control) [13] was 112% (inactive), the efflux inhibition (fraction of control) [14] was 0.51 (active) and the inhibition [15] was 18% (inactive). The differentiation response [16] was -10.4% (inactive).
In the case of `CN(C)CCOc1ccc(Cl)cc1C(C)(C)C`, the percent of DMSO control GFP [1] is reported as 103% (inactive), the GFP response vs DMSO [2] is reported as 98.5% (inactive) and the percent response of DMSO control [3] is reported as 105% (inactive). The GFP response vs DMSO [4] was 122% (inactive), the GFP response, % of DMSO [5] was 109% (inactive) and the double positive events [6] was 40.5%. For the same compound, the inhibition [7] was 7.76% (inactive), the superoxide response (% of plate) [8] was 105% (inactive) and the aptamer binding inhibition [9] was -1% (inactive). For the same compound, the response [10] was -20.4% (inactive), the inhibition [11] was -1.49% (inactive) and the response [12] was -1.18% (inactive). For the same compound, the binding (% of control) [13] was 99.5% (inactive), the efflux inhibition (fraction of control) [14] was 0.05 (inactive) and the inhibition [15] was 5% (inactive). For the same compound, the differentiation response [16] was -16.8% (inactive).
For `C[C@]12CCC(=O)C=C1CC[C@@H]1[C@@H]2C(=O)C[C@@]2(C)[C@H]1CC[C@]2(O)C(=O)CO`, the percent of DMSO control GFP [1] was 89.8% (inactive), the GFP response vs DMSO [2] was 125% (inactive) and the percent response of DMSO control [3] was 108% (inactive). The GFP response vs DMSO [4] was 88% (inactive), the GFP response vs DMSO [17] was 97% (inactive) and the GFP response vs DMSO [17, 21] was 97.3%. The GFP response vs DMSO [17, 22] was 98.1%, the GFP response relative to DMSO [18] was 96.5% (inactive) and the GFP response relative to DMSO [18, 23] was 99.3%. The GFP response relative to DMSO [18, 24] was 94.6%, the GFP response vs DMSO [19] was 102% (inactive) and the GFP response, % of DMSO [20] was 99.3% (inactive). For the same compound, the GFP response, % of DMSO [20, 21] was 100%, the GFP response, % of DMSO [20, 22] was 99.1% and the double positive events [6] was 61.9%. The vesicle binding response [6] was 136% (inactive), the inhibition [7] was 14.2% (inactive) and the superoxide response (% of plate) [8] was 94.9% (inactive). For the same compound, the aptamer binding inhibition [9] was 4% (inactive), the response [10] was -5.55% (inactive) and the inhibition [11] was -9.52% (inactive). For the same compound, the response [12] was 1.03% (inactive), the binding (% of control) [13] was 101% (inactive) and the efflux inhibition (fraction of control) [14] was 0.3 (inactive). For the same compound, the inhibition [15] was 14% (inactive) and the differentiation response [16] was 14.7% (inactive).
In the case of `CC(=O)[C@@]1(O)CC[C@H]2[C@@H]3CCC4=CC(=O)CC[C@]4(C)[C@H]3CC[C@@]21C`, the percent of DMSO control GFP [1] is reported as 92.2% (inactive), the GFP response vs DMSO [2] is reported as 130% (inactive) and the percent response of DMSO control [3] is reported as 139% (active). For the same compound, the GFP response vs DMSO [4] was 97.4% (inactive), the GFP response vs DMSO [17] was 104% (inactive) and the GFP response vs DMSO [17, 21] was 99.5%. For the same compound, the GFP response vs DMSO [17, 22] was 105%, the GFP response relative to DMSO [18] was 95% (inactive) and the GFP response relative to DMSO [18, 23] was 94.1%. The GFP response relative to DMSO [18, 24] was 97.2%, the GFP response vs DMSO [19] was 97.8% (inactive) and the GFP response, % of DMSO [20] was 100% (inactive). The GFP response, % of DMSO [20, 21] was 99.7%, the GFP response, % of DMSO [20, 22] was 101% and the double positive events [6] was 53.6%. The vesicle binding response [6] was 216% (inactive), the inhibition [7] was -13.9% (inactive) and the superoxide response (% of plate) [8] was 104% (inactive). For the same compound, the aptamer binding inhibition [9] was -15% (inactive), the response [10] was -16.3% (inactive) and the inhibition [11] was 42.9% (inactive). For the same compound, the response [12] was -8.27% (inactive), the binding (% of control) [13] was 217% (inactive) and the efflux inhibition (fraction of control) [14] was 0.27 (inactive). For the same compound, the inhibition [15] was 2% (inactive) and the differentiation response [16] was 40.1% (inactive).
